For 13 compounds, growth results are on record in PubChem BioAssay (NCI).

The panel holds about 83,000 compounds, 20% with a hit somewhere; the sample as a whole holds those more often.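 Values shown are percent growth following 48 h exposure of cells in 96-well plates to a single concentration of compound; below 10 was considered active.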 Values without a mark were called inactive. Activity calls are given as the source filed them.

Some test systems named below: HCT-15 colon; HT29 colon; SNB-75 CNS; SNB-19 CNS; U251 CNS; PC-3 prostate; SK-MEL-5 melanoma; UACC-62 melanoma; LOX IMVI melanoma; SK-MEL-28 melanoma.
Common to all, as to experiment: NCI-60 one-dose screen, 48 h (100 = growth as untreated, 0 = no growth, -100 = all killed)
Conditions in all cases: 10 µM

`O=C(O)c1cn(C2CC2)c2cc(N3CCN(C(=O)c4cc(-c5ccc(Cl)cc5)nc5ccccc45)CC3)c(F)cc2c1=O`: the growth in the test with HCT-15 colon is 90.8%; in the test with HT29 colon, 96.1%; with SNB-75 CNS it was 77.2%; with SNB-19 CNS, 86%; in the test with U251 CNS it was 96%; in the test with PC-3 prostate, 70.7%. Moreover, the growth in the test on SK-MEL-5 melanoma is 85.4%; in the test with UACC-62 melanoma, 66.6%; with LOX IMVI melanoma it was 63.4%; with SK-MEL-28 melanoma it was 96.6%.

With `CC(C)(C)OC(=O)N1CCc2c(sc3ncnc(N/N=C/c4ccc(Br)cc4)c23)C1`, the growth is 28.1% with HCT-15 colon; 33.8% with HT29 colon; 61.8% with SNB-75 CNS; 69.5% with SNB-19 CNS; 67.3% in the test on U251 CNS; 44% in the test on PC-3 prostate. The growth with SK-MEL-5 melanoma was 24%; in the test with UACC-62 melanoma, 42.2%; in the test with LOX IMVI melanoma, 54.8%; in the test with SK-MEL-28 melanoma it was 63.2%.

As to `NS(=O)(=O)Oc1ccc(NC(=O)C2CCCCCC2)cc1`, the growth in the test with HCT-15 colon was 100%; in the test with HT29 colon, 108%; with SNB-75 CNS, 96.1%; in the test with SNB-19 CNS it was 101%; in the test on U251 CNS, 100%; with PC-3 prostate it was 96.5%. Further, the growth in the test on SK-MEL-5 melanoma is 101%; with UACC-62 melanoma it was 99.7%; in the test with LOX IMVI melanoma, 98.8%; with SK-MEL-28 melanoma, 104%.

As for `CS(=O)(=O)c1nccc(-c2c(-c3cccc(OCCN4CCOCC4)c3)nc3sccn23)n1`, the growth in the test on HCT-15 colon was 81.8%; in the test on HT29 colon it was 66.9%; in the test with SNB-75 CNS, 75.9%; in the test with SNB-19 CNS, 82.5%; in the test with U251 CNS it was 86.6%; with PC-3 prostate, 77.9%. In addition, the growth in the test on SK-MEL-5 melanoma is 84.5%; in the test with UACC-62 melanoma, 89.1%; in the test on LOX IMVI melanoma it was 91.3%; in the test on SK-MEL-28 melanoma it was 99.3%.

As to `OCC1OC(n2ccc3c(NO)ncnc32)C(O)C1O` (stereo not given), the growth with HCT-15 colon was -37.6% (active); with HT29 colon, -1.97% (active); with SNB-75 CNS, -24.2% (active); in the test with SNB-19 CNS, -0.974% (active); in the test on U251 CNS it was 0.0054% (active); in the test with PC-3 prostate, -7.72% (active). Besides, the growth in the test with SK-MEL-5 melanoma was -90.8% (active); in the test with UACC-62 melanoma, -88.8% (active); in the test with LOX IMVI melanoma, -45.3% (active); in the test with SK-MEL-28 melanoma, -47.5% (active).

For the compound `COc1ccc2cc(-c3nc4ccccc4s3)c(Cl)nc2c1OC`, the growth in the test on HCT-15 colon was 97%; in the test on HT29 colon, 104%; with SNB-75 CNS, 82.1%; with SNB-19 CNS, 93.9%; in the test with U251 CNS, 107%; in the test on PC-3 prostate, 92.6%. Also, the growth with SK-MEL-5 melanoma is 92.9%; in the test on UACC-62 melanoma, 91.1%; in the test on LOX IMVI melanoma it was 90.6%; in the test on SK-MEL-28 melanoma it was 107%.

`CCOc1ccccc1/C=N\N=C(\N)N/N=C/c1ccccc1OCC`: the growth in the test on HCT-15 colon was 24.7%; with HT29 colon, 10.7%; in the test with SNB-75 CNS, -3.85% (active); in the test on SNB-19 CNS it was 43%; in the test with U251 CNS, 38.3%; in the test on PC-3 prostate, 31.9%. Besides, the growth with SK-MEL-5 melanoma was 17.8%; in the test on UACC-62 melanoma, 30.9%; with LOX IMVI melanoma, 30.9%; in the test on SK-MEL-28 melanoma it was 42.9%.

Turning to `C=CCN(CC=C)C(=O)[C@H](CC)[C@@H]1CC[C@@H](C)[C@@H]([C@H](C)[C@@H](O)[C@@H](C)C(=O)[C@H](CC)C2O[C@]3(C=C[C@@H](O)[C@]4(CC[C@@](C)([C@H]5CC[C@](O)(CC)[C@H](C)O5)O4)O3)[C@H](C)C[C@@H]2C)O1` (stereo not given in full), the growth with HCT-15 colon is 4.64% (active); with HT29 colon, 9.13% (active); with SNB-75 CNS it was -7.45% (active); with SNB-19 CNS, 14.2%; in the test with U251 CNS it was 18.9%; in the test with PC-3 prostate, 2.56% (active). Further, the growth in the test with SK-MEL-5 melanoma is -85.2% (active); with UACC-62 melanoma, 14.3%; with LOX IMVI melanoma, 17%; in the test with SK-MEL-28 melanoma it was 33.9%.

`C[C@@H](C[C@H](CCO)c1ccccc1)c1ccc2ccccc2c1`: the growth in the test on HCT-15 colon is -75% (active); in the test on HT29 colon, -72.8% (active); with SNB-75 CNS, -8.12% (active); with SNB-19 CNS, -78.3% (active); in the test with U251 CNS, -95% (active); in the test with PC-3 prostate, -89.2% (active). For the same compound, the growth with SK-MEL-5 melanoma was -87.9% (active); with UACC-62 melanoma, -76.2% (active); with LOX IMVI melanoma, -94.5% (active); in the test on SK-MEL-28 melanoma, -79.3% (active).

For `COc1cc(-c2nn(-c3cccc(NC(=O)NCCNC(=O)c4ccccc4)c3)cc2-c2ccncc2)ccc1Cl`, the growth was 9.91% (active) in the test on HCT-15 colon; 5.63% (active) in the test with HT29 colon; 33.4% in the test with SNB-75 CNS; 35.3% in the test on SNB-19 CNS; 25.3% in the test on U251 CNS; 6.41% (active) in the test on PC-3 prostate. The growth with SK-MEL-5 melanoma is -72.7% (active); in the test on UACC-62 melanoma, 21.9%; with LOX IMVI melanoma, 2.52% (active); in the test with SK-MEL-28 melanoma it was 7.24% (active).

With `CN1CCN(CC(=O)Nc2cccc(-n3cc(-c4ccncc4)c(-c4ccc(Cl)c(O)c4)n3)c2)CC1`, the growth is 40.5% in the test on HCT-15 colon; 4.08% (active) in the test with HT29 colon; 30.5% in the test with SNB-75 CNS; 55.5% with SNB-19 CNS; 30.8% in the test with U251 CNS; 26.6% in the test with PC-3 prostate. Also, the growth with SK-MEL-5 melanoma was 27.3%; in the test with UACC-62 melanoma, 48.3%; with LOX IMVI melanoma it was 14.6%; in the test with SK-MEL-28 melanoma it was 60.8%.

Consider `CC(C)N(CCOc1ccc(-c2nc3sccn3c2-c2ccnc(S(C)(=O)=O)n2)cc1)C(C)C`, for which the growth is 92.8% in the test on HCT-15 colon; 60.3% with HT29 colon; 83.5% with SNB-75 CNS; 107% in the test with SNB-19 CNS; 91.4% with U251 CNS; 62.5% with PC-3 prostate. Moreover, the growth in the test with SK-MEL-5 melanoma was 39.2%; in the test on UACC-62 melanoma, 83.9%; in the test with LOX IMVI melanoma, 72.7%; in the test with SK-MEL-28 melanoma it was 104%.

In the case of `COc1cc(-c2nc3ccccc3o2)cc(CN2CCCCC2)c1O`, the growth in the test on HCT-15 colon is 41.4%; with HT29 colon it was 87.2%; in the test with SNB-75 CNS, 57.6%; with SNB-19 CNS it was 83.3%; with U251 CNS, 47.5%; in the test with PC-3 prostate it was 41.8%. The growth was -83.3% (active) in the test on SK-MEL-5 melanoma, -15.3% (active) with UACC-62 melanoma, -18.6% (active) in the test on LOX IMVI melanoma and 59.5% in the test on SK-MEL-28 melanoma.
